From PubChem BioAssay
Activity calls are given as the source filed them.

How the values were obtained:
Albumin (Bos taurus) = Albumin (Bos taurus) (UniProt P02769); test: bovine serum albumin binders on microarray, profiling panel, artefact control for SMM control protein annotation, biochemical, small-molecule microarray, Alexa647 label, 635/667 nm fluorescence (AID 1118); details: BSA-A647 binding, fluorescence 635 nm, higher = more signal;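 note: score merges 667 nm emission intensity and signal-to-noise per printed compound spot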
Sequence of Albumin (Bos taurus) (P02769 whole entry, looked up): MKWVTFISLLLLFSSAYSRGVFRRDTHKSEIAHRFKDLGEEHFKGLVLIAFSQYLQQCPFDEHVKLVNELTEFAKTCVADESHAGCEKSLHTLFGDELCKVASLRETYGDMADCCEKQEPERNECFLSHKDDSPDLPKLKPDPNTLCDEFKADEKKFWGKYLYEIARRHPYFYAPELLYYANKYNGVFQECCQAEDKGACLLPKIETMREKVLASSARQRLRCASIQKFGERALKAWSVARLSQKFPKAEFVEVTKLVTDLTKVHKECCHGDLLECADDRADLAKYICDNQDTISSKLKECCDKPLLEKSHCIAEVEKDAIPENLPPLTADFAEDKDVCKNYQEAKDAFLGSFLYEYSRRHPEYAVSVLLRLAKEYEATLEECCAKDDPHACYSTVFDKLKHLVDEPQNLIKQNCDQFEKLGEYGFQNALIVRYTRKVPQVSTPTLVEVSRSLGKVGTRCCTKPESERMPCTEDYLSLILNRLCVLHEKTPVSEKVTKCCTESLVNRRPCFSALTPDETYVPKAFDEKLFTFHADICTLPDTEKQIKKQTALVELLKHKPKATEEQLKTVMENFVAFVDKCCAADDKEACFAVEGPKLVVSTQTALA

[1] = small-molecule microarray binders of probe aXIP, primary screen, biochemical, NeuroSMM set, 635/667 nm fluorescence (AID 1119); details: higher = more signal, called active from +8 up or from −8 down;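 note: probe is the protein aXip251-270 applied at 1 µg/mL to compound-printed slides; binding of probe to printed compounds measured as 667 nm fluorescence plus signal to noise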
[2] = small-molecule binders of probe aNOTCH3, primary screen, biochemical, small-molecule microarray, 635/667 nm fluorescence (AID 1120); details: higher = more signal;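 note: probe is a biotin-tagged antibody raised against NOTCH3 rather than NOTCH3 protein; score merges spot fluorescence near 667 nm with spot signal to noise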
[3] = small-molecule binders of probe aNOTCH2, primary screen, biochemical, small-molecule microarray, 635/667 nm fluorescence (AID 1121); details: higher = more signal;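 note: score merges feature fluorescence read at 667 nm with its signal to noise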
[4] = target: Carbonic anhydrase 2 (Homo sapiens) (UniProt P00918); test: CAII small-molecule binders, profiling panel, biochemical, small-molecule microarray, Alexa647-labelled CAII (AID 1122); details: CAII-A647 binding fluorescence, higher = more signal
[5] = COS7 lysate on small-molecule microarray, probe aHis, 635 nm (AID 1123); details: COS7 cell lysate, fluorescence, higher = more signal;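 note: z-score combines 667nm fluorescence intensity with signal-to-noise per printed compound spot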
[6] = compound binding in COS7 lysate, probe aLAP1, primary screen, cell lysate, small-molecule microarray (AID 1124); details: probe aLAP1, fluorescence, higher = more signal;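 note: lysate comes from COS7 cells expressing LAP1 and is applied at 0.3 µg/mL; score merges spot fluorescence near 667 nm with signal-to-noise over triplicate slides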
Sam68 (KHDRBS1) = test: Sam68 small-molecule binders, primary screen, biochemical, small-molecule microarray, 635 nm fluorescence (AID 1125); details: small-molecule microarray binding, higher = more signal;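 note: score merges 667 nm channel intensity with signal to noise over triplicate slides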
[7] = tested on: Chordin-like protein 2 (CHRDL2); test: CHRDL2 small-molecule binders, primary screen, biochemical, small-molecule microarray, 635 nm fluorescence (AID 1126); details: small-molecule microarray binding, fluorescence 635 nm; higher = more signal;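 note: printed compound slides probed with Chrdl2 protein at 4 µg/mL for 1 h at 4 C; score merges 667 nm emission intensity with signal to noise over three replicate slides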
[8] = target: Concanavalin-A (Canavalia ensiformis) (UniProt P02866); test: ConA small-molecule binders, primary screen, artefact control for SMM control protein annotation, biochemical, small-molecule microarray, Alexa647 label, 635 nm (AID 1127); details: ConA-A647 binding fluorescence, higher = more signal;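 note: z combines 667 nm emission intensity with signal-to-noise across three replicate slides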
Sequence of Concanavalin-A (Canavalia ensiformis) (P02866 whole entry, looked up): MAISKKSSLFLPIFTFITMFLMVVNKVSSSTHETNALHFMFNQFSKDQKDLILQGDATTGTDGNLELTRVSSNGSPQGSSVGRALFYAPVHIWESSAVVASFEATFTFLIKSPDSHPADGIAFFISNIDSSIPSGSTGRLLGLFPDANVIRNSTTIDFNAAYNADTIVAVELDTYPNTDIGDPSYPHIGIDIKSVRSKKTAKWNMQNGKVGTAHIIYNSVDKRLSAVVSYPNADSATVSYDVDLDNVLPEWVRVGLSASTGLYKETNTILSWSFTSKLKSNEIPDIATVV

Row | SMILES | composite z-score (Albumin (Bos taurus)) | composite Z-score [1] | composite z-score [2] | composite z-score [3] | composite z-score [4] | composite z-score [5] | composite z-score [6] | composite z-score (Sam68 (KHDRBS1)) | composite z-score [7] | composite z-score [8]
1 | CCCNC(=O)[C@@]1(Sc2ccc(C)cc2)CC(=O)N(Cc2ccccc2C(F)(F)F)[C@@H]1c1ccc(CO)cc1I | 0.31 | 0.222 (inactive) | 0.0696 | -0.123 | 0.624 | 1.82 | 0.116 | 1.29 | 0.315 | 0.435
2 | CCCC1(C(=O)OC)C=C2C(=C(c3ccccc3)C(=O)C2C)CN1 (stereo not given) | -0.0235 | 0.589 (inactive) | 0.0365 | 0.015 | 0.756 | 1.51 | 0.959 | 0.0707 | 0.108 | -1.13
3 | COc1ccc([Si](C)(C)[C@@H]2[C@@H](CCn3cc([C@H](O)c4ccccc4)nn3)O[C@]3(C(=O)N(Cc4cccc(N5CCC5=O)c4)c4ccccc43)[C@H]2C)cc1 | -0.185 | -0.0405 (inactive) | -0.152 | -0.0598 | -0.105 | 0.288 | 0.0413 | -0.233 | 0.422 | 0.0651
4 | CN1CCC(CCCO)=CC1c1cccs1 (stereo not given) | -0.552 | 0.639 (inactive) | -0.0048 | -0.148 | 0.74 | -0.743 | -0.476 | -0.203 | -0.154 | -0.384
5 | O=C1C2C=CC(C(O)c3ccc4c(c3)OCO4)N(Nc3ccc([N+](=O)[O-])cc3)C2C(=O)N1c1ccccc1 (stereo not given) | 0.854 | -0.0054 (inactive) | 0.0225 | -0.104 | 0.699 | 1.15 | 0.345 | 0.597 | -0.0385 | 0.813
6 | CN1C(=O)C2C=CC(C(O)c3c(F)cccc3Cl)N(NC(=O)OC(C)(C)C)C2C1=O (stereo not given) | 0.972 | 2.18 (inactive) | -0.0362 | 0.109 | 0.572 | 2.75 | 0.67 | 1.22 | -0.729 | 0.918
7 | CCOC(=O)C1=CC[C@@H](c2ccc(C(F)(F)F)cc2)N(S(=O)(=O)c2ccc(C)cc2)[C@H]1c1ccccc1 | 0.871 | 0.506 (inactive) | 0.158 | 0.21 | 0.603 | 2.27 | 0.782 | 1.31 | -0.863 | 1.13
8 | CCOC(=O)C1=CC[C@H]2C(=O)N(c3ccccc3)C(=O)[C@@H]12 | 0.916 | 1.58 (inactive) | 0.0893 | -0.046 | 0.848 | 2.7 | 0.786 | 1.31 | 0.613 | 1.05
9 | COc1ccc([Si](C)(C)[C@H]2[C@H](CCO)O[C@@]3(C(=O)N(Cc4ccccc4)c4ccc(N5CCCCC5=O)cc43)[C@@H]2C)cc1 | 0.78 | 0.388 (inactive) | -0.0918 | -0.133 | 0.342 | 0.376 | 0.237 | 0.965 | 0.207 | 0.905
10 | COc1cc2c(cc1O)C(c1cccs1)N(Cc1cccc(OC(F)(F)F)c1)CC2 (stereo not given) | 0.899 | 0.934 (inactive) | -0.128 | -0.148 | 0.78 | 2.6 | 0.336 | 1.15 | 0.375 | 0.127
11 | COC(=O)[C@@]1(Cc2ccccc2)[C@H]2c3cc(C(=O)N4CCCC4)n(Cc4ccc(O)c(OC)c4)c3C[C@H]2CN1C(=O)c1ccccc1 | 0.638 | -0.0662 (inactive) | 0.63 | 0.302 | 0.83 | 2.37 | 0.0364 | 0.008 | -1.62 | 0.284
12 | C=C(CCCC)/C(=C/C[C@@H](OC(C)=O)c1ccccc1OCCO)c1cc(C(=O)OC)ccc1OC | 0.056 | -0.737 (inactive) | -0.0947 | -0.103 | 0.402 | 0.0769 | 0.0978 | 0.166 | -0.354 | -0.544
13 | COC(=O)[C@@]1(Cc2ccc(OC)cc2)[C@H]2c3cc(C(=O)N4CCCC4)n(CCCNc4ncc(C(F)(F)F)cc4Cl)c3C[C@H]2CN1C(=O)c1ccccc1 | 0.978 | -0.682 (inactive) | 1.09 | 0.787 | 0.516 | 0.97 | 0.213 | 0.313 | 0.269 | 0.878
14 | C=C(CCCC)C(=O)CC[C@H](OC(=O)c1cccnc1)c1ccc(OCCO)cc1 | 0.0514 | 0.197 (inactive) | -0.0076 | -0.14 | 0.72 | -0.0099 | 0.022 | 0.567 | 0.191 | -0.421
15 | COc1ccc([C@H]2C[C@H]3C(Br)=C[C@@]2(CO)C(=O)[C@]32CO2)cc1 | -0.613 | -0.0805 (inactive) | -0.103 | -0.0684 | 0.0574 | -0.128 | 0.289 | -0.318 | 0.282 | 0.178
16 | COCCOC(=O)N1C(=O)[C@@]2(c3cc(C#CC4=CCCCC4)ccc31)[C@H](C(N)=O)[C@H]1C(=O)O[C@H](c3ccccc3)[C@H](c3ccccc3)N1[C@@H]2c1ccc(O)cc1 | 0.744 | -0.158 (inactive) | 0.116 | 0.117 | 0.433 | 1.83 | 0.322 | 1.3 | 0.302 | 1.11
17 | COC(=O)[C@@]1(Cc2ccc(OC)cc2)[C@H]2c3cc(C(=O)N4CCCC4)n(CCSCCO)c3C[C@H]2CN1C(=O)c1ccccc1 | 0.905 | 0.228 (inactive) | 0.211 | 0.0312 | 0.678 | 3.24 | 0.247 | 0.657 | -0.633 | 0.941
18 | COCCOC(=O)N1C(=O)[C@@]2(c3ccccc31)[C@H](C(N)=O)[C@H]1C(=O)O[C@H](c3ccccc3)[C@H](c3ccccc3)N1[C@@H]2c1ccc(O)cc1 | 0.737 | 0.573 (inactive) | -0.162 | -0.104 | 0.54 | 2.37 | 0.325 | 0.371 | -0.169 | 0.237
19 | Cc1ccc([C@H]2C(C(=O)O)=CCN2S(=O)(=O)c2ccc(C)cc2)cc1 | 0.899 | -0.168 (inactive) | -0.0299 | -0.109 | 0.825 | 1.21 | 0.584 | 0.539 | -0.518 | 1.02
20 | CC1CC/C=C\[C@H]2OC34C=CCN(Cn5nnc6ccccc65)C(=O)[C@H]3N(CCCCCO)C(=O)[C@@H]4C2C(=O)O1 (stereo not given in full) | -1.22 | 0.19 (inactive) | -0.236 | -0.106 | 0.548 | 0.737 | 0.434 | 0.479 | -1.75 | -0.845
21 | CC(C)[C@@H](C(=O)O)n1cc(C2(O)CCCCC2)nn1 | 0.641 | -0.283 (inactive) | 0.089 | -0.161 | 0.0232 | 0.303 | 0.0595 | 1.01 | -0.121 | 1.04
22 | C=CC[C@]12N=C(c3ccc(OCCCO)cc3)O[C@H]1c1ccccc1N(CCS(=O)(=O)c1ccccc1)C2=O | 0.922 | 0.526 (inactive) | -0.0728 | -0.0692 | 0.727 | 1.12 | 0.486 | 1.3 | 0.873 | 1.18
23 | C[N+](C)(C)CCCC[C@@H]1NC(=O)[C@@H]2C[C@H](C(=O)NCCCCCCNC(=O)CS)[C@H](c3ccc(O)cc3)N2C1=O | 0.303 | 0.0896 (inactive) | -0.443 | -0.115 | 0.82 | 0.443 | 0.596 | -0.731 | -0.377 | 0.871
24 | CC1CC/C=C\[C@H]2OC34C=CCN(Cc5ccccc5)C(=O)[C@H]3N(C(C)CO)C(=O)[C@@H]4C2C(=O)O1 (stereo not given in full) | -0.852 | -0.592 (inactive) | -0.0647 | -0.0846 | 0.331 | -0.412 | -0.0231 | -0.99 | -0.0576 | -0.239
25 | C#CCNCc1ccccc1 | -0.172 | 0.204 (inactive) | -0.201 | -0.117 | -0.0848 | -0.0833 | 0.149 | 0.44 | 0.128 | 0.159
